The text below walks through data of PubChem BioAssay (NCATS).

Inconclusive results are not listed. Values without a mark were called inactive. Active and inactive are the calls of the source. The call rests on the fitted dose curve; in most records, active means well fitted inhibition curve with a large enough effect; inconclusive means small, poorly fitted or top-dose-only effect; inactive means flat fitted curve, though single readings scatter.
On the % scale 0 is the no-effect control and ±100 the full control effect; potency means the concentration at half of the fitted maximal effect.

The assay concerns HEK293. As to the kind of experiment: Cytotoxic Profiling of Annotated Libraries Using Quantitative High-Throughput Screening (AID 1296008). Further: nearly all actives have a fitted effect of over 60% in size. Conditions: Five cell lines viability, CellTiter-Glo ATP luminescence, 48-72 h; max response: stronger effect = lower value. From the text: Cell-based phenotypic screening is a commonly used approach to discover biological pathways, novel drug targets, chemical probes and high-quality hit-to-lead molecules. Many hits identified from high-throughput screening campaign are ruled out through a series of follow-up potency, selectivity/specificity, and cytotoxicity assays. Prioritization of molecules with little or no cytotoxicity for a more in-depth downstream evaluation influence the future direction of projects, so cytotoxicity profiling of the screening libraries at early stage is essential for increasing the likelihood of candidate success. […] For the annotated library, we also examined the primary targets and mechanistic pathways regularly associated with cell death. To our knowledge, this is the first study to use high-throughput screening to profile large libraries for cytotoxicity assessment in both normal and cancer cell lines. In summary, the results generated here constitutes a valuable resource for the scientific community and provides insight on identifying cytotoxic compounds with particular mechanisms of action, and prioritizing compounds with suitable cytotoxicity profile for further evaluation.
A pintool (Kalypsys) was used to transfer 23 nL of compound solution to the 1536-well assay plates. After 48 or 72 hr incubation at 37 degree Celsius, 5% CO2 and 95% humidity, 2.5 uL of CellTiter-Glo (Promega) was dispensed into each well using a dispenser (Aspect Automation, St. Paul, MN) with solenoid valves (Lee Valves, Westbrook CT). Plates were left at room temperature for 10 min before imaging the ATP-coupled luminescence using a ViewLux microplate imager (PerkinElmer, Waltham, MA).
As to `CC(C)[C@@](C)(O)[C@@H]1CN(c2nc(-c3[nH]nc4ncccc34)c(F)cc2Cl)CCN1`, the Potency was 13 µM (active). Take `COC(=O)N(C)c1c(N)nc(-c2nn(Cc3ccccc3F)c3ncccc23)nc1N`: the max response is -0.877%.

Regarding `CCC(O)(C(=O)OCc1ccccc1NC(=O)CCC(=O)O)C(C)O` (stereo not given), the max response is -0.446%.

In the case of `Cc1ccc(Cc2c(C)nc3nc(SCC(=O)NCCN4CCNCC4)nn3c2C)cc1`, the max response is 2.24%. For `O=C(OCC1=CC(O)C2C=CO[C@@H](O[C@@H]3O[C@H](CO)[C@@H](O)[C@H](O)[C@H]3O)C12)c1ccccc1` (stereo not given in full), the max response is -4.16%. On the same count and under the same terms, the result for `Cc1cc(C(=O)N2Cc3cnn(C)c3Nc3ccccc32)ccc1CNC(=O)N1CCC[C@H]1C(=S)N1CCCN(C)CC1` reads -0.106%; that for `CCC(COC)n1nnc2c(Nc3ccc(OC)cc3C)nc(C)cc21` (stereo not given), -7.21%. Regarding `COc1ccc(-c2cnc(-c3cccc4c3-c3ccccc3C4=O)o2)cc1`, the Potency was 0.112 µM (active). For `O=C(/C=C/c1ccc(O)cc1)OC1[C@H](O)CC(O)(C(=O)O)C[C@H]1O` (stereo not given in full), the max response is -1.83%. For `COC(=O)C[C@H]1C(C)(C)[C@H](OC(C)=O)C2CC3=C4CC(=O)O[C@@H](c5ccoc5)[C@]4(C)CCC3[C@@]1(C)C2=O` (stereo not given in full), the max response is -19.9%. `C[C@@H]1N[C@H]2N(C1=O)c1ccccc1[C@@]2(O)C[C@@H]1C(=O)N[C@@H](C)c2nc3ccccc3c(=O)n21`: the max response was -21.5%. Consider `CCOc1cc(N2CCC(O)CC2)ccc1Nc1ncc2c(n1)N(C1CCCC1)CCC(=O)N2C`, for which the Potency is 5.8 µM (active).

For the compound `C[C@@H]1O[C@@H](O[C@H]2[C@H](OC(=O)[C@]34CCC(C)(C)C[C@H]3C3=CCC5[C@@]6(C)C[C@H](O)[C@H](O[C@@H]7O[C@H](CO)[C@@H](O)[C@H](O)[C@H]7O)[C@@](C)(CO)C6[C@H](O)C[C@@]5(C)[C@]3(C)C[C@H]4O)OC[C@H](O)[C@@H]2O)[C@H](O)[C@H](O)[C@H]1O[C@@H]1OC[C@@H](O)[C@H](O[C@H]2OC[C@](O)(CO)[C@H]2O)[C@H]1O` (stereo not given in full), the max response was 3.89%.

`COc1cccc(C(=O)N2CCN(C(=O)COc3cccc(C)c3)CC2)c1OC`: the max response was -16.5%.

Turning to `CC(C)=CCC[C@](C)(O[C@@H]1O[C@H](CO)[C@@H](O)[C@H](O)[C@H]1O)[C@H]1CC[C@]2(C)[C@@H]1[C@H](O)CC1[C@@]3(C)CC[C@H](O)C(C)(C)C3[C@@H](O[C@@H]3O[C@H](CO)[C@@H](O)[C@H](O)[C@H]3O[C@@H]3OC[C@@H](O)[C@H](O)[C@H]3O)C[C@]12C` (stereo not given in full), the max response was -0.716%. For `COc1cc2c(cc1OC)[C@@H]1[C@H](O)[C@@H](OC)C=C3CCN(C2)[C@H]31`, the Potency was 4.53 µM (active).

With `NC(=O)c1csc(C2OC(CO)C(O)C2O)n1` (stereo not given), the max response was -9.16%. Still for that read-out and setting: for `C=CC(C)(C)c1[nH]c2cc3c(cc2c1CC1NC(=O)C2=CCCN2C1=O)C=CC(C)(C)O3` (stereo not given) the value was -27.4%. As to `O=C(/C=C/c1ccccc1)OC[C@]12O[C@H]1[C@@H](O)[C@@H]1C=CO[C@@H](O[C@@H]3O[C@H](CO)[C@@H](O)[C@H](O)[C@H]3O)[C@@H]12`, the outcome was inactive. For the compound `CO[C@H]1C[C@@H]2CC[C@@H](C)[C@@](O)(O2)C(=O)C(=O)N2CCCC[C@H]2C(=O)O[C@H]([C@H](C)C[C@@H]2CC[C@@H](OP(C)(C)=O)[C@H](OC)C2)CC(=O)[C@H](C)/C=C(\C)[C@@H](O)[C@@H](OC)C(=O)[C@H](C)C[C@H](C)/C=C/C=C/C=C/1C`, the Potency is 0.0063 µM (active).

Regarding `O=C(O)c1c(O)c(-c2ccccc2)nc2ccccc12`, the max response is -11.2%. On the same count and under the same terms, for `C[C@@H]1CCC2C(C)(C)[C@H](O)CC[C@]2(C)[C@@]12Cc1c(O)cc3c(c1O2)CNC3=O` (stereo not given in full) the value was -94.6%. On to `O=C(c1ccc(/C=C/c2n[nH]c3ccccc23)cc1)N1CCNCC1`, for which the Potency is 20.6 µM (active). In the case of `Clc1cc2c(NC3CCCC3)nnc(-c3ccncc3)c2cc1Cl`, the max response is -9.96%. `O=C1NC(Cc2c[nH]c3ccccc23)C(=O)NC1Cc1c[nH]c2ccccc12` (stereo not given): the compound was classed as inactive. For the compound `C/C=C/c1ccc(O[C@@H]2O[C@H](CO)[C@@H](O)[C@H](O)[C@H]2O)c(OC)c1`, the Potency is 11.4 µM (active).

Consider `C=C1C(=O)OC2C1CCC(=C)C1CC(OC(C)=O)C(=C)C12` (stereo not given), for which the Potency is 11.6 µM (active). Turning to `CC1=C(C)C(=O)OC(C(C)C2CCC3C4CC=C5CC(OC6OC(COC7OC(CO)C(O)C(O)C7O)C(O)C(O)C6O)CC(O)C5(C)C4CCC23C)C1` (stereo not given), the max response is -1.67%.

As to `COc1ccc([C@H]2CNC(=O)C2)cc1OC1CCCC1`, the max response was -1.53%.

Consider `CC[C@@H](O)C[C@@H]1C(C)=C[C@@H]2CCCC[C@@H]2[C@@]1(C)C(=O)O`, for which the max response is -6.46%. The same measure, in the same setting: the result for `CCCN1CCN(c2ccc(C(=O)NC3(C(=O)NCC#N)CCCCC3)cc2)CC1` reads -5.14%.

As to `CN(C)c1nc(NC2CCC(NC(=O)c3ccc(F)c(F)c3)CC2)nc2ccccc12` (stereo not given), the Potency was 16.4 µM (active). For `CC1=CC(=O)CC2C1(O)CCC(C)C21CC(c2ccoc2)OC1=O` (stereo not given), the max response is -14.1%.

Take `Cc1cc(C(=O)Nc2cccc(C(=O)Nc3cccc(C(F)(F)F)c3)c2)on1`: the max response is 2.99%.

With `CC(=O)O[C@@H]1[C@H](O)[C@@H](O[C@@H]2O[C@@H](C)[C@H](O[C@@H]3OC[C@@H](O)[C@H](O[C@@H]4OC[C@@H](O)[C@H](O)[C@H]4O)[C@H]3O)[C@@H](O[C@@H]3O[C@H](CO)[C@@H](O)[C@H](O)[C@H]3O)[C@H]2O)[C@H](OC(=O)[C@]23CCC(C)(C)C[C@H]2C2=CCC4[C@@]5(C)CC[C@H](O[C@@H]6O[C@H](C(=O)O)[C@@H](O)[C@H](O[C@@H]7OC[C@@H](O)[C@H](O)[C@H]7O)[C@H]6O[C@@H]6O[C@H](CO)[C@H](O)[C@H](O)[C@H]6O)[C@@](C)(C=O)C5CC[C@@]4(C)[C@]2(C)CC3)O[C@@H]1C` (stereo not given in full), the max response is -5.31%. With `C#CC[C@H](c1nc2cc(Cl)ccc2c(=O)n1Nc1ccccc1)N(CCCN)C(=O)c1cccc(Cl)c1F`, the Potency was 1.46 µM (active). For the compound `COC1=CC(=O)CC(C)C12Oc1cc(OC)cc(O)c1C2=O` (stereo not given), the max response was 0.0359%. Same read-out and setting: the result for `COc1ccc([C@@H]2OC[C@H]3[C@@H]2CO[C@@H]3c2ccc(OC3OC(CO)C(O)C(O)C3O)c(OC)c2)cc1OC` (stereo not given in full) reads -3.32%; that for `CCCC(=O)O[C@@H]1[C@@H]2[C@@H](OC(C)=O)[C@]3(C)C(=O)[C@H]4[C@@H](OC(C)=O)C(C)(C)C[C@H]4[C@]3(C)C(=O)[C@@]2(OC(C)=O)C[C@@H]1C`, 3.97%. In the case of `CCCC(=O)NCCc1csc(-c2ccc(Cl)cc2)n1`, the Potency was 16.4 µM (active).
